# Results filed as inconclusive are left out. Where a call stands in place of a potency, no number is given. The source made the active and inactive calls. Unless noted, calls come from the whole dose curve; as a rule, active = well fitted curve in the direction sought with a large enough effect in the repeat runs; inconclusive = weak or mixed curves; inactive = no such curve, though single readings can be large; an effect the other way counts as inactive or inconclusive.
# Experiments:
# [1] = qHTS assay to identify small molecule antagonists of the estrogen receptor alpha (ER-alpha) signaling pathway using the BG1 cell line in the presence of 0.1 nM 17-beta-estradiol - cell viability counter screen (AID 1259241); note: nearly all actives have a fitted effect of over 40% in size
# Procedure, shortened: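 Estradiol-stimulated (0.1 nM) VM7Luc4E2 cells exposed to compounds 22 hr; viability measured by fluorescence of cleaved CellTiter-Fluor substrate after 30 min.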
# [2] = qHTS assay to identify small molecule antagonists of the androgen receptor (AR) signaling pathway using the MDA cell line in the presence of 0.5 nM R1881 - cell viability counter screen (AID 1259242); note: nearly all actives have a fitted effect of over 45% in size; note: potency is the fitted concentration of half-maximal effect
# Procedure, shortened: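 Concentration-response screen of compounds for toxicity in MDA-kb2 reporter cells: 16 hr at 37C with 0.5 nM R1881, endpoint live-cell protease fluorescence measured in the reporter wells.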
# [3] = qHTS assay to identify small molecule HDAC inhibitors - cell viability counter screen (AID 1259365); note: series mostly up to about 92 µM; nearly all actives have a fitted effect of over 50% in size
# Procedure, shortened: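 After overnight seeding at 1,500 cells per well, wild-type HCT-116 cultures took up compounds in DMSO for 2hr at 37 C. Viable cell content came from luminescence with CellTiter-Glo.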
# [4] = qHTS assay to identify small molecule agonists of the sonic hedgehog signaling (Shh) pathway - cell viability counter screen (AID 1259366); note: nearly all actives have a fitted effect of over 50% in size
# Procedure, shortened: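 Same-well cytotoxicity read. Gli1-Luc reporter 3T3 cells; compounds 24hr, 37C/5% CO2; CellTiter-Fluor fluorescence.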
# [5] = qHTS assay to identify small molecule antagonists of the sonic hedgehog signaling (Shh) pathway - cell viability counter screen (AID 1259367); note: nearly all actives have a fitted effect of over 55% in size
# Procedure, shortened: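 CellTiter-Fluor signal in conditioned medium-stimulated 3T3 Gli1-Luc cells, 23 hr compound exposure, 37C.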
# [6] = qHTS assay to identify small molecule agonists of the sonic hedgehog signaling (Shh) pathway (AID 1259368; calls by dose curve;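 note: NIH/3T3-derived 3T3Gli1-Luc cells carrying a stable Gli1-driven firefly luciferase reporter; series mostly up to about 92 µM; nearly all actives have a fitted effect of over 15% in size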)
# Procedure, shortened: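 Hedgehog pathway agonism scored by increased firefly luciferase luminescence in 3T3Gli1-Luc cells treated 24 hr at 37 C; detection used a 30 min room-temperature reagent incubation.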
# [7] = qHTS assay to identify small molecule antagonists of the sonic hedgehog signaling (Shh) pathway (AID 1259369; calls by dose curve; note: nearly all actives have a fitted effect of over 45% in size; note: potency is the fitted concentration of half-maximal effect)
# Procedure, shortened: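 NIH/3T3 stable Gli1-Luc clone, 2,000 cells/well, 4hr settle; cpd + conditioned medium 24hr; Luc reagent 30min RT; luminescence.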
# [8] = target: Estrogen receptor beta (Homo sapiens) (UniProt Q92731); assay: qHTS assay to identify small molecule agonists of the estrogen receptor beta (ER-beta) signaling pathway (AID 1259377; active = well fitted activation curve with a large enough effect in the signal ratio in the repeat runs, not every such curve was filed as active; the % refers to the signal ratio)
# Estrogen receptor beta (Homo sapiens), sequence (Q92731 whole entry, looked up): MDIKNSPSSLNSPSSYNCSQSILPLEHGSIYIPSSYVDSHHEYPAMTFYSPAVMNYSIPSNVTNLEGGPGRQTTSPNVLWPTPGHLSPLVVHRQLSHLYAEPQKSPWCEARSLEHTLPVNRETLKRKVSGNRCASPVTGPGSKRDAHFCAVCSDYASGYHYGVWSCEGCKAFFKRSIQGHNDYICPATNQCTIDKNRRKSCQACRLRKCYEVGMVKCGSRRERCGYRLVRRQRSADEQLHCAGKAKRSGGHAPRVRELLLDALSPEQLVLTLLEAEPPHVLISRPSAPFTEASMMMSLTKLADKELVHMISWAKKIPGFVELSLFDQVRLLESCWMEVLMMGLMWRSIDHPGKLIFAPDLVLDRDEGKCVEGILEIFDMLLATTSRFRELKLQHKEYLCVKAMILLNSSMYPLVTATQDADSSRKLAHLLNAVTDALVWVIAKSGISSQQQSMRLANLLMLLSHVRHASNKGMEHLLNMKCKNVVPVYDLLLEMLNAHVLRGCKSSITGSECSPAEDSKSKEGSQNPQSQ
# Procedure, shortened: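 Read-out: beta-lactamase FRET fluorescence. Cell line: ER-beta-UAS-bla HEK293T in 2% charcoal-stripped FBS. Exposure: 16 hr at 37C. Substrate step: 2 h at room temperature.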
# [9] = target: Estrogen receptor beta (Homo sapiens) (UniProt Q92731); assay: qHTS assay to identify small molecule antagonists of the estrogen receptor beta (ER-beta) signaling pathway (AID 1259378; active = well fitted inhibition curve with a large enough effect in the signal ratio in the repeat runs, not every such curve was filed as active; the % refers to the signal ratio)
# Procedure, shortened: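 Antagonist mode: compounds added to beta-lactamase reporter HEK293T ER-beta-UAS cells stimulated with E2 (1nM final), 16 hr at 37C. LiveBLAzer B/G FRET substrate, 2 hours room temperature, fluorescence read-out.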
# [10] = qHTS assay to identify small molecule agonists of the estrogen receptor beta (ER-beta) signaling pathway - cell viability counter screen (AID 1259380); note: nearly all actives have a fitted effect of over 30% in size; note: potency is the fitted concentration of half-maximal effect
# Procedure, shortened: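 Measured: luminescence from CellTiter-Glo after 30 min at room temperature, added to wells already read for the LiveBLAzer FRET reporter (2 hr substrate); ER-beta-UAS-bla HEK293T cells had 16 hr compound treatment at 37C, 5% CO2.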
# [11] = qHTS assay to identify small molecule antagonists of the estrogen receptor beta (ER-beta) signaling pathway - cell viability counter screen (AID 1259382);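 note: HEK293T cells carrying ER-beta-UAS-bla reporter stimulated with estradiol; series mostly up to about 92 µM; nearly all actives have a fitted effect of over 55% in size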
# Procedure, shortened: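 Readout: luminescence, CellTiter-Glo, same wells as bla assay. System: ER-beta-UAS-bla GripTite HEK293T, 2% charcoal-stripped FBS. Exposure: compounds plus 1nM 17-beta-estradiol, 16 hr, 37C.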
# [12] = qHTS assay to identify small molecule agonists of the androgen receptor (AR) signaling pathway in the presence of an antagonist - cell viability counter screen (AID 1259379); note: nearly all actives have a fitted effect of over 25% in size; note: potency is the fitted concentration of half-maximal effect
# Procedure, shortened: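 MDA-kb2 viability measured by CellTiter-Fluor fluorescence in the same wells as the luciferase signal; nilutamide 3.0uM final; 15-point compound titration; 16 hr at 37C.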
# [13] = qHTS assay to identify small molecule agonists or antagonists of the thyroid stimulating hormone receptor (TSHR) signaling pathway - wild type cell line counter screen (AID 1259384; calls by dose curve)
# Procedure, shortened: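 Counter screen in untransfected Hek293: compounds (15-point titration, triplicate) plus phosphodiesterase inhibitor Ro20-1724 added after 18 h plating; 30 min RT. Intracellular cAMP via competitive d2/cryptate immunoassay, 1 h incubation.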
# [14] = target: Thyrotropin receptor (Homo sapiens) (UniProt P16473); assay: qHTS assay to identify small molecule antagonists of the thyroid stimulating hormone receptor (TSHR) signaling pathway (AID 1259385; calls by dose curve; note: nearly all actives have a fitted effect of over 20% in size)
# Thyrotropin receptor (Homo sapiens), sequence (P16473 whole entry, looked up): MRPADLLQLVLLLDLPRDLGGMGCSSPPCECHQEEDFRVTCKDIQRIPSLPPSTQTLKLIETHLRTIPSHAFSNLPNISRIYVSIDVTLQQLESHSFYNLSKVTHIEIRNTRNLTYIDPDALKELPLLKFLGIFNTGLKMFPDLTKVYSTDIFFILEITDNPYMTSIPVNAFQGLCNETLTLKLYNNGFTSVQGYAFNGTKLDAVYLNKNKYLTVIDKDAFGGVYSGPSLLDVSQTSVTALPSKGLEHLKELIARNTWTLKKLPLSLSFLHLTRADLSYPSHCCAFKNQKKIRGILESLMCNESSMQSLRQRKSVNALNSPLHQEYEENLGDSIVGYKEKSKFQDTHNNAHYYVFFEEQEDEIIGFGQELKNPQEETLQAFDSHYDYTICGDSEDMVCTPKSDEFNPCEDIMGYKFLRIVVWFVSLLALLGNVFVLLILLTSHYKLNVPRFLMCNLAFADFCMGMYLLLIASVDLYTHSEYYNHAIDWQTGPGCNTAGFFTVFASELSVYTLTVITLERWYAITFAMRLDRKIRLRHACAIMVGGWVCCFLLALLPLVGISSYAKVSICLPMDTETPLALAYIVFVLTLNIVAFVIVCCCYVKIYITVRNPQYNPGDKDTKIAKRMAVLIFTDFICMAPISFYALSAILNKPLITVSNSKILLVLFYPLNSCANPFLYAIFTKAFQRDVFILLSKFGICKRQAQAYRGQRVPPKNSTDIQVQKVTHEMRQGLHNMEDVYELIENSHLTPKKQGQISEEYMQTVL
# Procedure, shortened: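 Antagonist mode: compound-treated TSHR-expressing HEK293 cells were stimulated with 1.5 ng/mL TSH (final) in presence of Ro20-1724 for 30 min at RT. HTRF cAMP detection after 1 h; each compound tested at 15 concentrations, triplicate.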
# [15] = qHTS assay to identify small molecule phospholipidosis (PLD) inducers (AID 1259344; active = well fitted curve in the direction sought with a large enough effect; an effect the other way counts as inactive or inconclusive)
# Procedure, shortened: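 Accumulated phospholipid, stained red by LipidTOX during 24 h compound treatment of HepG2 cells at 37 C, is quantified from images as pit number and intensity, normalised per cell using Hoechst-stained nuclei.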
# [16] = target: Estrogen receptor (Homo sapiens) (UniProt P03372); assay: qHTS assay to identify small molecule agonists of the estrogen receptor alpha (ER-alpha) signaling pathway in the presence of an antagonist (AID 1259383; calls by dose curve; note: top concentration of the series differs between compounds; nearly all actives have a fitted effect of over 15% in size)
# Estrogen receptor (Homo sapiens), sequence (P03372 whole entry, looked up): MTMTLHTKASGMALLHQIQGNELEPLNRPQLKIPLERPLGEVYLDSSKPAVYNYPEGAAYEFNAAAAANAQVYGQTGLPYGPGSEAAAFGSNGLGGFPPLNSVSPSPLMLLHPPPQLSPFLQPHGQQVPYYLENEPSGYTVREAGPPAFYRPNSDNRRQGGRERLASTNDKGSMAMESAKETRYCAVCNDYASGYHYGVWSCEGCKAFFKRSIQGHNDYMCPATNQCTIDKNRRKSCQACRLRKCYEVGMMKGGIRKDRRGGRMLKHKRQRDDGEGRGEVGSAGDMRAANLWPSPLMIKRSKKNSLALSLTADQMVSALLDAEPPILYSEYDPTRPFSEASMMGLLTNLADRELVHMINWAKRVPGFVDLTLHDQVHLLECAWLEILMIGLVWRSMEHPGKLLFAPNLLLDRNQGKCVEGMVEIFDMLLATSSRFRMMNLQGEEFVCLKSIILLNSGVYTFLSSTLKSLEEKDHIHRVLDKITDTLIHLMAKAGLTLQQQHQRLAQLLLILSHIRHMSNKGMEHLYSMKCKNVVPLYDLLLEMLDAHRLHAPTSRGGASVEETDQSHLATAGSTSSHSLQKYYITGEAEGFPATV
# Procedure, shortened: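 Quantitative HTS confirmation: compounds titrated at 15 concentrations onto estrogen-deprived VM7Luc4E2 cells carrying a four-ERE luciferase construct, with ICI-182,780 present at 10.0nM final. Signal is luminescence after 22hr exposure.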
# [17] = qHTS assay to identify small molecule HDAC inhibitors (AID 1259364);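 note: wild-type HCT-116 cells with endogenous class I/II HDAC activity; potency is the fitted concentration of half-maximal effect; nearly all actives have a fitted effect of over 45% in size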
# Procedure, shortened: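 Screening used wild-type human colon HCT-116 cells incubated overnight, dosed with compounds for 2 hours, and assayed with a homogeneous luminogenic HDAC I/II reagent for 30 minutes at room temperature.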
Compound,Potency [1],Potency [2],outcome [3],Potency [4],Potency [5],outcome [6],Potency [7],Potency [8],Potency [9],Potency [10],Potency [11],Potency [12],Potency [13],Potency [14],Potency [15],Potency [16],Potency [17]
CCOc1ccc(NC(=O)CC(C)=O)cc1,inactive,inactive,inactive,inactive,inactive,inactive,inactive,inactive,inactive,inactive,inactive,–,–,–,–,–,–
O=C=NC1CCC(CC2CCC(N=C=O)CC2)CC1 (configuration not stated),inactive,–,inactive,–,–,–,43.3 µM (active),inactive,inactive,68.6 µM (active),–,30.6 µM (active),inactive,inactive,–,–,–
Cc1nc2ccccc2n1Cc1ccc(Cl)cc1,–,5.96 µM (active),inactive,–,inactive,inactive,–,inactive,–,–,inactive,4.22 µM (active),–,–,inactive,inactive,–
CC(C)(C)c1ccc(S)cc1,inactive,inactive,inactive,inactive,inactive,–,inactive,inactive,–,–,inactive,inactive,inactive,inactive,–,inactive,–
O=C(CC(=O)c1ccccc1)c1ccccc1,inactive,inactive,inactive,–,inactive,–,inactive,–,–,inactive,inactive,inactive,inactive,inactive,–,–,2.93 µM (active)

# Reference: PubChem BioAssay (Tox21)
